Experimental data taken from the supplement of paper PMC11732987, “Enantioselective OTUD7B fragment discovery through chemoproteomics screening and high-throughput optimisation” (Communications Chemistry, 2025).

Tests used:
Experiment in all cases: log2 ratio of Biotin-Ahx-Ub-VS probe labelling (fragment/DMSO); higher = less target engagement (more negative = stronger competition), active = hit call of the paper (q ≤ 0.05, log2 ratio ≤ -1)
Details in all cases: compound concentration: 200 uM; treatment time: 3 h
OTUD6B = molecular target: T1, OTUD6B (UniProt Q8N6M0)
T1 sequence (whole entry): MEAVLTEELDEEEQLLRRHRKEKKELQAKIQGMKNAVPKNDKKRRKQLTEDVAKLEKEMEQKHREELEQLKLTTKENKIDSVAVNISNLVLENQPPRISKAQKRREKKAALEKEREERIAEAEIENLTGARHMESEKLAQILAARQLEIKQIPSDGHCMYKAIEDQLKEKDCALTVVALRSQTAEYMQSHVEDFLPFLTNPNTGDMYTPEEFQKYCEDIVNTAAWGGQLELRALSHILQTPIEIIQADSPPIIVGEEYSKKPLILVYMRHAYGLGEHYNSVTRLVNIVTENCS
Outline: (§1)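 Values give the average log2 ratio of fragment to vehicle, assessed by unpaired t-test on global-median-normalised Spectronaut label-free quantities. Proteins needed ≥2 unique peptides. HEK293T lysate (495 µg per sample) was treated in triplicate with fragment at 200 µM or vehicle for 3 h and then with Biotin-Ahx-Ub-VS at 0.5 µM final for 1 h. Labelled DUBs were NeutrAvidin-enriched, digested and run by diaPASEF LC-MS/MS.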

OTUD7B = molecular target: T2, OTUD7B (UniProt Q6GQQ9)
T2 sequence (whole entry): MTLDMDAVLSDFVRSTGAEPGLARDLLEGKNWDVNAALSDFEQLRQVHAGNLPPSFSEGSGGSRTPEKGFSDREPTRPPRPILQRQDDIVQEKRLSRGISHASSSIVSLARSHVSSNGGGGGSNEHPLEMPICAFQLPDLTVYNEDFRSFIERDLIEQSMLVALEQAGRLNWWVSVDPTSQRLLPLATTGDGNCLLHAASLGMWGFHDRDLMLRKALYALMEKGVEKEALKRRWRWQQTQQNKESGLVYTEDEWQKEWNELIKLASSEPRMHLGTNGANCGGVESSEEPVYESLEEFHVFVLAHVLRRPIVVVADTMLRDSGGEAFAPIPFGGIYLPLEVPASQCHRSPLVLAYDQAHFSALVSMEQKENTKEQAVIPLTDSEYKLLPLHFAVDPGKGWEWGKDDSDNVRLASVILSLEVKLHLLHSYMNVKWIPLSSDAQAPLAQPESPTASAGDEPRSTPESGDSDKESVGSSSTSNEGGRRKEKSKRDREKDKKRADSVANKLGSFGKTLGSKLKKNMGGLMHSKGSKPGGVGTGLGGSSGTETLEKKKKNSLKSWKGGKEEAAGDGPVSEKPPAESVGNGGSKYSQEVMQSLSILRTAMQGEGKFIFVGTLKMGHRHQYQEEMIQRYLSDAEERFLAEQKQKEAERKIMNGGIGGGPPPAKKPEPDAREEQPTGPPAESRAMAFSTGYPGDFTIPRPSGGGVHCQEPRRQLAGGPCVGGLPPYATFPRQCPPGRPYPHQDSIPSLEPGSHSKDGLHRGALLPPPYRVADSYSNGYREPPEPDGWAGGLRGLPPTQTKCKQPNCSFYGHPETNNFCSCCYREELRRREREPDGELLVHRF
Outline: as §1

PRPF8 = PRPF8 (UniProt Q6P2Q9)
Outline: as §1

PSMD7 = molecular target: T3, PSMD7 (UniProt P51665)
T3 sequence (whole entry): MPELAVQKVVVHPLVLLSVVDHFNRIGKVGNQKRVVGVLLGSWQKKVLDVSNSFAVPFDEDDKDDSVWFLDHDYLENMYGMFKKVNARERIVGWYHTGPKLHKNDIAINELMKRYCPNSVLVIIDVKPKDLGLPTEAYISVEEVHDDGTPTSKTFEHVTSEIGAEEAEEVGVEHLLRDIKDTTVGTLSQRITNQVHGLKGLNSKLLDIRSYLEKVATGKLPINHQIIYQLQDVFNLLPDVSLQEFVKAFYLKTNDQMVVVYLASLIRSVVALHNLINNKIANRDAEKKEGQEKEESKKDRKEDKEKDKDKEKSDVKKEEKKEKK
Outline: as §1

UCHL1 = UCHL1 (UniProt P09936)
Chain of UCHL1 (P09936 whole entry, looked up): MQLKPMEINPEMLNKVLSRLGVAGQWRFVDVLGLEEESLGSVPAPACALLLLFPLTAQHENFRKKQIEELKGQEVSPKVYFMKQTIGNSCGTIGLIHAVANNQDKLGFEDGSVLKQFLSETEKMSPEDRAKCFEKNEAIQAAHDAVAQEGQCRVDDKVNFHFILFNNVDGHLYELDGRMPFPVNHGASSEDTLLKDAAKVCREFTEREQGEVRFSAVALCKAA
Outline: as §1

UCHL3 = molecular target: T4, UCHL3 (UniProt P15374)
T4 sequence (whole entry): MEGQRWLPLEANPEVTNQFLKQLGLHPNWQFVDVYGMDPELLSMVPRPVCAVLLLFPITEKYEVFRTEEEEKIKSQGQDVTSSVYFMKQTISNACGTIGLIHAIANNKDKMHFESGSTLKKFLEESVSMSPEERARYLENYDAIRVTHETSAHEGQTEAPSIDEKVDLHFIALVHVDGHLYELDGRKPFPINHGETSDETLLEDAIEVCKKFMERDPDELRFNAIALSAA
Outline: as §1

UCHL5 = molecular target: T5, UCHL5 (UniProt Q9Y5K5)
T5 sequence (whole entry): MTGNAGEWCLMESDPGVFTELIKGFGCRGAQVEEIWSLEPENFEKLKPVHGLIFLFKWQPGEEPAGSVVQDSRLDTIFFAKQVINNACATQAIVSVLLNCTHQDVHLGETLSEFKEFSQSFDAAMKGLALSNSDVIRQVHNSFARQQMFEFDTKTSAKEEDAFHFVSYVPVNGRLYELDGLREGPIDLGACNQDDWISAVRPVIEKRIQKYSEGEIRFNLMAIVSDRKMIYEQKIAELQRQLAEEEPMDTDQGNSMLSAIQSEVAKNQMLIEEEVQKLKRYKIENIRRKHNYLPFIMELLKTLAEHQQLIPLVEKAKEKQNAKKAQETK
Outline: as §1

USP10 = USP10 (UniProt Q14694)
Chain of USP10 (Q14694 whole entry): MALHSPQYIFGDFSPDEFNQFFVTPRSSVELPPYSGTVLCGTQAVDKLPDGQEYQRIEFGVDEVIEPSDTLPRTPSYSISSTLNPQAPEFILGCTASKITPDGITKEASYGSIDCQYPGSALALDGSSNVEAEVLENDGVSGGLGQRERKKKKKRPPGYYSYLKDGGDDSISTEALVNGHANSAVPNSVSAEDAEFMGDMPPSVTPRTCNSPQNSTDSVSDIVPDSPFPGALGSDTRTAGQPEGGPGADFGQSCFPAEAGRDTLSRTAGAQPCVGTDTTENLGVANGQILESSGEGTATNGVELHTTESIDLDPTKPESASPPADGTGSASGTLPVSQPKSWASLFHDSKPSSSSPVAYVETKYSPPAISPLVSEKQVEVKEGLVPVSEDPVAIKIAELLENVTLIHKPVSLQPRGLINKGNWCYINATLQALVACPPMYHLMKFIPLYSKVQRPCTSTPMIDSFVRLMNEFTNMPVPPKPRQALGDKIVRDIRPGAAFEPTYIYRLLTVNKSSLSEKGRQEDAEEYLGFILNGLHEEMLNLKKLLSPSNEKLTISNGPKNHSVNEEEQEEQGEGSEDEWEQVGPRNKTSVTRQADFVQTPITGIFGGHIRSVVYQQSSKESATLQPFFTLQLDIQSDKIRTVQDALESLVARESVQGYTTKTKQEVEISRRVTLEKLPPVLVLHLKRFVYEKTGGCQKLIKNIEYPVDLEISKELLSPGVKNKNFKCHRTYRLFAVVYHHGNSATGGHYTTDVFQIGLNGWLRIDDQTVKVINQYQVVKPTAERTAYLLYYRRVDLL
Outline: as §1

USP15 = molecular target: T6, USP15 (UniProt Q9Y4E8)
T6 sequence (whole entry): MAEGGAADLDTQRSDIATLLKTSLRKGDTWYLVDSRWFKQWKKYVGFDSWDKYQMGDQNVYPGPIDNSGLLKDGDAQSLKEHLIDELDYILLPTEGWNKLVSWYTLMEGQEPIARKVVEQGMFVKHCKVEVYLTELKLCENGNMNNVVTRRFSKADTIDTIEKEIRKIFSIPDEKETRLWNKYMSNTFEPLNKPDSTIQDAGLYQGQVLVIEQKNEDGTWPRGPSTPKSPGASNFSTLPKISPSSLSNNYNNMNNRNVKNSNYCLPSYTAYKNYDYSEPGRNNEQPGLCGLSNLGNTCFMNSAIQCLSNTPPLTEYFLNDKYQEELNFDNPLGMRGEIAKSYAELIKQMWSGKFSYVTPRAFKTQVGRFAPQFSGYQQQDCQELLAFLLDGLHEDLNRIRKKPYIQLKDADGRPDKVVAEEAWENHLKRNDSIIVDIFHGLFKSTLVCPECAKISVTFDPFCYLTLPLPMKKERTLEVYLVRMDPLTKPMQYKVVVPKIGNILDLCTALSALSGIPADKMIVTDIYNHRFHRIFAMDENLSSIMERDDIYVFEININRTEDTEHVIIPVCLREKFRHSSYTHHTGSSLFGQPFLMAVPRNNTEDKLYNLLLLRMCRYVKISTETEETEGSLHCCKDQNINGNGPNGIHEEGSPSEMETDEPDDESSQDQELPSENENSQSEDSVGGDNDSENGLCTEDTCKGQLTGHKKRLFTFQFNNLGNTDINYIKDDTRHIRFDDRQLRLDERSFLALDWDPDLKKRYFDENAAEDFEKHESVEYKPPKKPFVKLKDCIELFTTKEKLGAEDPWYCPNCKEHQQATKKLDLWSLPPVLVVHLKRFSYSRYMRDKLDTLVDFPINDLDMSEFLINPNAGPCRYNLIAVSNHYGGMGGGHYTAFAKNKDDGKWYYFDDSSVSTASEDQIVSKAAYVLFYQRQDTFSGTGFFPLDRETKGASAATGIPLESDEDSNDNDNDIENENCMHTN
Outline: as §1

USP16 = USP16 (UniProt Q9Y5T5)
Chain of USP16 (Q9Y5T5 whole entry, looked up): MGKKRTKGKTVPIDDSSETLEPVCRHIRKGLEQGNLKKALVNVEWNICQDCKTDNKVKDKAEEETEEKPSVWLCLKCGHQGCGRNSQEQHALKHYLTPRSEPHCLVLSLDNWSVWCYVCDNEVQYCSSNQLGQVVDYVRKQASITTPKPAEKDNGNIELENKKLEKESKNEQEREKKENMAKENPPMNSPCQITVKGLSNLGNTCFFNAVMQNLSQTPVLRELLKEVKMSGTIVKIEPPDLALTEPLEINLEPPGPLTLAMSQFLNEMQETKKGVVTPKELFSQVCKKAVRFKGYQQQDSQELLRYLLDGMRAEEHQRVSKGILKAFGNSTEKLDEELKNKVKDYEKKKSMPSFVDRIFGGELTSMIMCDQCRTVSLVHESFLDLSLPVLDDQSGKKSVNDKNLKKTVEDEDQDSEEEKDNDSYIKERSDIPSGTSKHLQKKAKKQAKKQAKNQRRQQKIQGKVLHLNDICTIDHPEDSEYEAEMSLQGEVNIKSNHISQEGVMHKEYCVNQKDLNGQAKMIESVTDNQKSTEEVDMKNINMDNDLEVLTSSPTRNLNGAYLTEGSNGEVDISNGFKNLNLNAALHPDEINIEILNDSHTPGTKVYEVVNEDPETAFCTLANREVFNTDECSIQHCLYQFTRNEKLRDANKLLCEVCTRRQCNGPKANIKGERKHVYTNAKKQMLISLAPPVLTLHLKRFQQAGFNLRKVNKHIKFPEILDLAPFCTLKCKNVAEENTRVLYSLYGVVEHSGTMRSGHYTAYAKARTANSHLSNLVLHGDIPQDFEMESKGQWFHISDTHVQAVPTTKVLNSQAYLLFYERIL
Outline: as §1

Measured: log2 ratio of Biotin-Ahx-Ub-VS probe labelling

O=C(CCl)NC1CCC2(CC1)OCCO2
inactive: OTUD6B -0.272 | OTUD7B -0.893 | PRPF8 -0.267 | PSMD7 -0.147 | UCHL3 -0.0419 | UCHL5 -0.477 | USP10 -0.165 | USP15 -0.308 | USP16 -0.00437
active: UCHL1 -1.25
